# Screening data (PubChem)
# A1 inh: blocks A1 activity. MEF A1-2A-BIM cells, caspase-Glo luminescence, 3 h; percent of clofoctol signal, DMSO as zero. caspase activation, % (concentration not given with the values). 0.51% of 21,000 active;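 active means most replicate scores above 10, or exactly half above 10 with mean activity above 10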;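 further: effector caspase 3 and 7 activity cleaving a DEVD luciferin substrate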
# Active calls of the source: *. Many of the other results were omitted from the sample, so hits are more common in it than they were.
SMILES,A1 inh
Cc1ccc(Nc2cc(C(=O)N3CCCC3)c3ccccc3n2)cc1C,-1
Nc1cccc(-c2cc3c(Oc4cccc(O)c4)ncnc3[nH]2)c1,23*
Nc1nnnn1/N=C1/C(=O)Nc2ccc(Br)cc21,1
C[C@H]1CC[C@@H]2[C@@H](C(=O)c3c(O)c([C@]4(O)CC[C@@H](O)[C@H]5O[C@H]54)cn(O)c3=O)[C@@H](C)C=C[C@H]2C1,46*
CCOC(=O)N1CCN(C(=O)c2cccn3c(=O)c4cc5ccccc5cc4nc23)CC1,-1
CN(C)CCNC(=O)c1cc2c(s1)-c1ccc(Cl)cc1SC2,39*
CC1=C(c2ccc(C)cc2)S(=O)(=O)NC1=NC(C)C12CC3CC(CC(C3)C1)C2 (centres undefined),0
Cc1ccc(Nc2nc(Nc3ccc(C)cc3)nc(N3CCCCC3)n2)cc1,0
CNC[C@@H]1Oc2ccc(NC(=O)Nc3c(C)noc3C)cc2C(=O)N([C@H](C)CO)C[C@H]1C,16*
N#CC(C(=O)c1cccc(C(F)(F)F)c1)=C1SCCCCS1,0
O=C(O)CCC(=O)N=S(c1ccccc1)c1ccccc1,0
O=C1OCCN/C1=C\C(=O)c1ccccc1,0
CCOc1cc(/C=C2\Sc3ccccc3C2=O)cc(I)c1O,0
COc1ccc(/C=c2/[nH]/c(=C\C(=O)c3ccccc3)c(=O)[nH]c2=O)cc1OC,7
O=c1c2ccccc2n(Cc2ccccc2)c(=O)n1-c1cccc(Cl)c1,-1
CC(NS(=O)(=O)N(C)C)c1ccccc1 (centres undefined),1
N#Cc1c(OCC(F)(F)F)ccc(Sc2ncccn2)c1OCC(F)(F)F,-1
CN(C(=O)Cn1nc(C(F)(F)F)c2c1CCCC2)c1ccccc1,2
O=C(CSc1c(-c2ccccc2)c2cc(Cl)ccc2[nH]c1=O)NC1CCCC1,0
COc1ccc(C(NC(=O)C2CC=CCC2C(=O)O)c2ccccc2)cc1 (centres undefined),1
Cc1noc(C)c1NC(=O)Nc1ccc2c(c1)C(=O)N([C@H](C)CO)C[C@H](C)[C@@H](CN(C)C)O2,0
CC1CCN(C(=O)c2cc3nc(-c4ccco4)cc(C(F)(F)F)n3n2)C(C)C1 (centres undefined),-1
Cc1cc(C)c(C#N)c(SCc2ccccc2)n1,0
CSC(SC)=C(C#N)C(=O)c1cccc(C(F)(F)F)c1,48*
CCc1ccc(N=Cc2c(O)n(-c3ccccc3)c(=O)c3ccccc23)cc1,41*
SMILES,A1 inh
CCc1ccc(N=Cc2c(O)[nH]c(=S)[nH]c2=O)cc1,-1
Cc1ccc(N=Cc2c(Sc3ccc(Cl)cc3)nc3sccn23)cc1,1
C[C@H](CCC(=O)O)[C@H]1CCC2[C@@H]3CC[C@@H]4C[C@H](O)CC[C@]4(C)C3C=C[C@@]21C (some centres undefined),0
COc1ccc(-c2nsc(SCC(=O)c3ccc(Cl)cc3)n2)cc1,-1
Cc1cc(C)c(C#N)c(SCSCc2ccccc2)n1,-1
O=C(/C=c1\[nH]/c(=C/c2ccc(F)cc2)c(=O)[nH]c1=O)c1ccccc1,12*
CCCCC1CCC(C(=O)Nc2c3c(nn2-c2ccc(F)cc2)CS(=O)(=O)C3)CC1 (centres undefined),15*
COc1ccccc1N1CCN(c2nc(Nc3ccc(C)cc3)c3cnn(C)c3n2)CC1,-1
CC(C)CCNC(=O)Cn1c(SCc2c(F)cccc2Cl)nc2ccncc21,0
O=C(NCCc1ccccc1)c1cc(-c2ccccc2)nc2ccccc12,1
CCCNC(=O)c1cc2c(s1)CS(=O)(=O)C2,1
Cn1c(O)c(C=Nc2cccc(CO)c2)c2ccccc21,-3
CCC(Sc1nc2cc3c(cc2c(=O)n1Cc1ccco1)OCO3)C(=O)NCc1ccc(C)cc1 (centres undefined),15*
C[C@H]1CN([C@@H](C)CO)C(=O)c2cc(NS(=O)(=O)c3cccs3)ccc2O[C@H]1CN(C)C(=O)Nc1ccccc1,0
CC(=O)Nc1cc(C(=O)NCCN(C)C)ccc1Sc1ccc(Cl)cc1,0
COc1ccc(OC)c(CCN=C2NS(=O)(=O)C(c3ccc(C)cc3)=C2C)c1,1
CCOC(=O)c1cc2c(c(CSc3ccc(C(F)(F)F)cn3)c1)OCOC2,1
CO[C@H]1C[C@H](O[C@H]2[C@H](C)[C@@H](O[C@@H]3O[C@H](C)C[C@H](N(C)C)[C@@H]3OC(C)=O)[C@@H](C)C[C@]3(CO3)C(=O)[C@H](C)[C@@H](OC(C)=O)[C@@H](C)[C@@H](C)OC(=O)[C@@H]2C)O[C@@H](C)[C@@H]1OC(C)=O,0
CC(C)NC(=O)C(C)n1c2ccccc2c2cnn(C)c(=O)c21 (centres undefined),-1
Cc1cc(C)c(C#N)c(Sc2ncnc3c2nnn3Cc2ccccc2)n1,9.8*
COC(=O)CCC(=O)c1cc(C(C)(C)C)sc1C(C)(C)C,0
Cc1cc(C)c(Cn2nc(C(C)(C)C)cc2C(=O)NN2CCOCC2)c(C)c1,0
CC(=O)Nc1cccc(Oc2ccc3c(c2)C(=O)N(c2ccc(Oc4ccc(C)c(C)c4)cc2)C3=O)c1,-1
N#Cc1c(-c2ccccc2)cc2c(c1N)c(=O)oc1ccccc12,0
O=C(Nc1cc(-c2ccc(Cl)cc2)nn1-c1ccc(F)cc1)C1CCC1,0
SMILES,A1 inh
C=C1CC[C@H]2C(=C)CC[C@@]3(O)C(=C)C(=O)O[C@@H]3[C@@H]12,5
CCCCC(=O)Nc1ccc2oc(-c3ccc(O)c(Br)c3)nc2c1,-5
C[C@H](CO)N1C[C@H](C)[C@@H](CN(C)C(=O)Nc2ccc(F)cc2)Oc2ccc(NC(=O)c3ccncc3)cc2C1=O,0
O=C(/C=C/Oc1ccc(Cl)cc1)c1ccc(Br)cc1,11*
CC1=C(c2ccc(C)cc2)S(=O)(=O)NC1=NC1CCN(Cc2ccccc2)CC1,9.6*
CC[N+](C)(CC)Cc1cc2ccccc2c2c1COC2,0
CCC(Sc1nc2cc3c(cc2c(=O)n1Cc1ccco1)OCO3)C(=O)Nc1ccccc1OC (centres undefined),-1
CN(C)c1ccc(C(=C2C=CC(=[N+](C)C)C=C2)c2ccc(N(C)C)cc2)cc1,58*
CN(C)CCCO[C@H]1[C@@H](C(O)CO)OC2OC(C)(C)O[C@@H]21 (some centres undefined),0
O=C(CSc1nc2ccccc2c(=O)n1Cc1ccco1)c1ccccc1,0
C[C@H](CO)N1C[C@H](C)[C@H](CN(C)C(=O)Nc2ccc(C(F)(F)F)cc2)Oc2ccc(NS(=O)(=O)c3cccs3)cc2C1=O,12*
COc1ccc(-n2nc3c(c2NC(=O)/C=C\c2ccc4c(c2)OCO4)CS(=O)(=O)C3)cc1,1
O=c1cc(-c2ccccc2)oc2cc(Cl)cc(Cl)c12,-3
CNC[C@@H]1Oc2ccc(NC(=O)Nc3c(C)noc3C)cc2C(=O)N([C@@H](C)CO)C[C@@H]1C,0
O=C(COC(=O)c1ccc(Br)cc1)c1ccc(Br)cc1,-1
NS(=O)(=O)c1ccc(CCNC(=O)c2cccn3c(=O)c4cc5ccccc5cc4nc23)cc1,13*
C[C@@H]1CN([C@H](C)CO)C(=O)c2cc(NS(=O)(=O)c3cccs3)ccc2O[C@H]1CN(C)C(=O)Nc1ccc(F)cc1,0
COc1cc(NC(=O)c2ccc(CSC3CCCCC3)cc2)cc(OC)c1OC,2
COC(=O)C1=C(C)N(Cc2ccccc2)C(=O)NC1c1ccccc1F (centres undefined),0
CSc1nc(Nc2cccc(C(F)(F)F)c2)cc(C(F)(F)F)c1C#N,1
